Reference: PubChem BioAssay AID720513 (Broad Institute, 2013)
Hit rate of the full screen: of about 2,100 compounds, about 480 (23%) were called active. Not shown: some 5% with an inconclusive outcome.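 How the source made its calls: active means fitted curve reaches 40% activation at or below the top valid concentration, in every replicate test; inconclusive means replicate tests disagree on the call; inactive means the rest, including activity in the opposite direction.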 These entries were drawn from the full list. Measured potencies and affinities stand elsewhere.

Assay: activators raising PGC1a acetylation in cells, dose response, cell-based, cherry-picked samples, set 6 (AID 720513);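 further: cells made to overexpress flag tagged PGC1a plus GCN5 acetyltransferase by viral infection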
Settings: U2OS PGC1a acetylation AlphaLISA, overnight, 0 = neutral, -100 = inhibitor control; series mostly up to 19.5 µM; activation (acetylation increase): at the top concentration

Activation (acetylation increase), inactive:
CC(=O)Nc1ccc(C(=O)OC2CCOC2=O)cc1 (stereo not drawn) -33.4%
NC(=O)c1ccc(NC(=O)C#Cc2ccccc2)cc1 -15.7%
COc1ccccc1OCCn1c(C(C)O)nc2ccccc21 (stereo not drawn) -2.54%
COc1ccccc1C(=O)Nc1ccc2c(c1)C(=O)N(C)C[C@H](OC)[C@H](C)CN(CC1CC1)[C@@H](C)CO2 3.86%
CCCn1c(=O)c2ccccc2n2c(SCc3c(C(=O)OCC)oc4ccccc34)nnc12 21.8%
CCCCOc1ccc(/C=C/C(=O)OCC(=O)c2c(N)n(C)c(=O)n(C)c2=O)cc1OCC -26.6% [at 10 µM]
COc1ccccc1-c1ccc([C@@H]2[C@H](CO)N(C(C)=O)C23CN(C(C)=O)C3)cc1 -21.7%
C[C@H](CO)N1C[C@H](C)[C@H](CN(C)S(=O)(=O)c2ccc(F)cc2)Oc2ccc(NS(=O)(=O)c3cn(C)cn3)cc2C1=O 11.4%
O=C(Nc1ccc(C(F)(F)F)cc1)N1C[C@@H]2N[C@H](C1)C2c1ccc(-c2cccc(F)c2)cc1 (stereo partly drawn) -102%
CCN(CC)C(=O)c1ccc(O)c(OC)c1 4.18%
COc1ccc(NC(=O)N(C)C[C@@H]2OCCCC[C@@H](C)Oc3ccc(NC(=O)Cc4ccccc4)cc3C(=O)N([C@H](C)CO)C[C@@H]2C)cc1 16.1%
CCCN(C)C[C@H]1OCCCC[C@@H](C)Oc2ccc(NS(=O)(=O)c3ccc(Cl)cc3)cc2C(=O)N([C@@H](C)CO)C[C@H]1C 17.5%
C[C@@H]1CCCCO[C@@H](CN(C)C)[C@@H](C)CN([C@H](C)CO)C(=O)c2cc(NS(=O)(=O)c3ccc(Cl)cc3)ccc2O1 21%
CC(C)NC(=O)Nc1ccc2c(c1)C(=O)N([C@@H](C)CO)C[C@@H](C)[C@H](CN(C)S(=O)(=O)c1ccccc1)OCCCC[C@@H](C)O2 33%
C[C@@H]1CN([C@@H](C)CO)C(=O)c2cc(N(C)C)ccc2O[C@@H](C)CCCCO[C@H]1CN(C)C(=O)c1ccncc1 -3.64%
CC(C)NC(=O)Nc1ccc2c(c1)C(=O)N([C@@H](C)CO)C[C@@H](C)[C@H](CN(C)C(=O)NC(C)C)OCCCC[C@@H](C)O2 5.53%
C[C@@H]1CCCCO[C@H](CN(C)C(=O)Cc2ccccc2)[C@H](C)CN([C@@H](C)CO)C(=O)c2cc(N(C)C)ccc2O1 6.29%
CC(C)NC(=O)Nc1ccc2c(c1)C(=O)N([C@H](C)CO)C[C@@H](C)[C@H](CN(C)S(=O)(=O)c1ccccc1)OCCCC[C@@H](C)O2 14.8% [at 21 µM]
O=C1CC2CS(=O)(=O)CC2N1c1ccc(Cl)cc1Cl (stereo not drawn) 16.7%
NS(=O)(=O)c1ccc(CCNC2CC(=O)N(Cc3ccccc3)C2=O)cc1 (stereo not drawn) -6.93%
O=C1CCN(S(=O)(=O)c2ccc(Cl)cc2)N1 22.7%
Cc1cc(C)n(CCc2nc3c4ccccc4n(CC#N)c(=O)n3n2)n1 0.376%
Cc1ccc(C(=O)Cn2c(C(=O)OCCO)cc3ccccc32)cc1 28.5%
COc1cc(C(=O)O)ccc1Cl -5.01%
Cc1ccc(Cn2ncc(Cl)c(Cl)c2=O)cc1 -95.1%
C[C@H](CO)N1C[C@H](C)[C@@H](CN(C)C(=O)Nc2cccc3ccccc23)OCCCC[C@H](C)Oc2ccc(N(C)C)cc2C1=O 20%
Cc1ccc(S(=O)(=O)Nc2ccc3c(c2)C(=O)N([C@H](C)CO)C[C@H](C)[C@H](CN(C)C(=O)NC(C)C)OCCCC[C@@H](C)O3)cc1 -12.8% [at 21 µM]
C[C@H]1CCCCO[C@H](CN(C)C(=O)Nc2cccc3ccccc23)[C@@H](C)CN([C@@H](C)CO)C(=O)c2cc(N(C)C)ccc2O1 26.8%
Cc1noc(C)c1S(=O)(=O)Nc1ccc2c(c1)C(=O)N([C@@H](C)CO)C[C@@H](C)[C@@H](CN(C)CC1CCCCC1)OCCCC[C@@H](C)O2 22.1%
Cc1ccc(S(=O)(=O)Nc2ccc3c(c2)C(=O)N([C@H](C)CO)C[C@@H](C)[C@@H](CN(C)C(=O)NC(C)C)OCCCC[C@H](C)O3)cc1 31%
Cc1noc(C)c1S(=O)(=O)Nc1ccc2c(c1)C(=O)N([C@H](C)CO)C[C@@H](C)[C@@H](CN(C)S(=O)(=O)c1cccs1)OCCCC[C@H](C)O2 35.5%
COc1ccc(NC(=O)Nc2ccc3c(c2)C(=O)N([C@H](C)CO)C[C@H](C)[C@@H](CN(C)S(=O)(=O)c2ccc(Cl)cc2)O3)cc1 0.725%
C=C1CCN(c2ccc(C(=O)NCc3ccccc3)cc2[N+](=O)[O-])CC1 6.43%
C[C@H]1CN([C@@H](C)CO)C(=O)Cc2cc(NS(=O)(=O)c3ccc(Cl)cc3)ccc2O[C@H]1CN(C)Cc1ccc(-c2ccccc2)cc1 35.3%
O=C(Nc1ccc(Cl)c(Cl)c1)N[C@@H]1CC[C@H](CCn2cc(C3CC3)nn2)O[C@H]1CO 8.37%
O=S(=O)(N[C@@H]1CC[C@@H](CCNS(=O)(=O)c2ccccc2Cl)O[C@H]1CO)c1ccccc1 15%
C[C@@H]1CN([C@@H](C)CO)S(=O)(=O)c2ccc(-c3ccc(C#N)cc3)cc2O[C@H]1CN(C)C(=O)CN(C)C -16.6%
CC(C)C#Cc1cnc2c(c1)C(=O)N([C@@H](C)CO)C[C@@H](C)[C@@H](CN(C)C(=O)CN1CCOCC1)O2 31%
CCCN(CC)c1ncnc2[nH]ncc12 -16.1%
CCCOC1CCCN(C(=O)c2cc(Cl)c(Cl)cc2C(=O)O)C1 (stereo not drawn) 5.2%
COc1ccc(-n2nc(C#N)c(Cl)cc2=O)cc1 -97.3%
C[C@H](CO)N1C[C@H](C)[C@H](CN(C)Cc2ccc(Oc3ccccc3)cc2)Oc2c(NC(=O)Nc3ccc4c(c3)OCO4)cccc2C1=O -63.5%
Cc1ccc(N2C(=O)c3ccccc3NC2C(C)Cc2ccc3c(c2)OCO3)cc1 (stereo not drawn) 11.5%
Cc1ccc(S(=O)(=O)N(C)C[C@@H]2OCCCC[C@H](C)Oc3ccc(NS(C)(=O)=O)cc3C(=O)N([C@@H](C)CO)C[C@@H]2C)cc1 30.4%
Cc1nc2ccccc2n2c(O)c(CC(=O)O)cc12 27.1%
Cc1ccc(S(=O)(=O)N(C)C[C@H]2OCCCC[C@H](C)Oc3ccc(N(C)C)cc3C(=O)N([C@H](C)CO)C[C@@H]2C)cc1 26.9%
C(=C\c1ccccc1)/CN1CCN(C(c2ccnc3ccccc23)c2nnnn2C2CCCCC2)CC1 (stereo not drawn) -15.6%
COc1cccc(CNC(=O)CCC2CCCN(Cc3ccc(OC(F)F)cc3)C2)c1 (stereo not drawn) 36.4%
COc1ccc(C[C@@H]2OC3(C=CC(=O)C=C3)O[C@H]2Cc2ccc(OC)cc2)cc1 -102%
CC(=O)N(CCC(Cc1ccccc1)c1ccc2c(c1)OCO2)Cc1ccccc1F (stereo not drawn) 28.5%
O=C(CN1CCOCC1)N[C@H]1CC[C@H](CCNC(=O)Nc2cc(F)ccc2F)O[C@H]1CO -4.65%
Cn1c(C(C#N)C(=O)c2sc3ccccc3c2Cl)nc2ccccc21 (stereo not drawn) 4.54%
Cc1ccc(N2CCN(CC(O)COC3CCCCC3)CC2)cc1 (stereo not drawn) 29.2%
CC1CCCN(C(=O)Cc2ccc(F)cc2)C1 (stereo not drawn) -34.7%
CC(c1ccccc1)C1CC(=O)N(c2ccc([N+](=O)[O-])cc2)C1=O (stereo not drawn) 11.3%
CN1CCN(c2ccc([N+](=O)[O-])cc2C(=O)Nc2ccccc2)CC1 14.4%
CCC(=O)N1CCN(c2ccc(Cl)cc2NC(=O)c2ccc([N+](=O)[O-])o2)CC1 3.87%
Cc1cccc(N2CCN(CC3CCCCC3)CC2)c1C 16.9% [at 10 µM]
CC(C)C(NC(=O)c1ccc(C(C)(C)C)cc1)C(=O)O (stereo not drawn) 43%
C[C@@H]1CCCCO[C@H](CN(C)C(=O)NC2CCCCC2)[C@@H](C)CN([C@@H](C)CO)C(=O)c2cc(NC(=O)NC3CCCCC3)ccc2O1 -13.8%
N#Cc1c(-c2ccccc2)c(-c2ccccc2)nn(CC(=O)NNC(=O)Nc2ccc(Cl)cc2)c1=O 6.86%
O=C(c1nc2nc(-c3ccccc3)cc(C(F)(F)F)n2n1)N1CCCCC1 -6.13%
CC[C@H](C)[C@H](NC(=O)c1ccc(Cl)cc1)C(=O)OCC(=O)c1ccc2c(c1)NC(=O)CO2 -58.8%
COc1cccc(CN2CCC(CO)(CC3CCCCO3)CC2)c1 (stereo not drawn) 10.6%
OCC1(Cc2ccc(F)cc2F)CCCN(Cc2ccc(Cl)cc2)C1 (stereo not drawn) 21.8%
N#Cc1cccc(-c2ccc(C3[C@@H]4CN(Cc5ccccc5F)C[C@H]3N4)cc2)c1 (stereo partly drawn) -96.5% [at 21 µM]
COc1cccc(C2c3[nH]c4ccccc4c3CCN2Cc2cnc(C)s2)c1OC (stereo not drawn) 14.4%
CCc1nccn1S(=O)(=O)c1cc(C)c(OC)cc1C 19%
COc1ccc(NC(=O)N[C@H]2CC[C@@H](CCn3cc(-c4ccccc4F)nn3)O[C@H]2CO)cc1 7.45%
CCOC(=O)c1cnn(-c2ccccc2)c1-n1cccc1C(=O)C(=O)Nc1ccc(F)cc1 22.3%
CN(C)S(=O)(=O)c1cc(NC(=O)CN2CCc3ccccc32)ccc1Cl 21.9%
CCOCCCNC(=O)C1CCN(C(=O)Nc2ccc(C)cc2)CC1 8.6%
Cc1cc(=O)[nH]c(SCC(=O)N2CCc3ccccc3C2)n1 -6.79%
CCOC(=O)c1ccc(NC(=O)CCS(=O)(=O)c2ccc(Br)s2)cc1 16.1%
CC(C(=O)N1CCc2ccccc2C1)N(c1ccccc1)S(C)(=O)=O (stereo not drawn) -5.83%
CC(C)Oc1ccc2nnnn2n1 -8.35%
CCCSCC(=O)Nc1ncc2c(n1)-c1ccccc1CC2 -13.2%
C[C@H]1CN([C@@H](C)CO)S(=O)(=O)c2ccc(C#CC3CCCCC3)cc2O[C@@H]1CN(C)Cc1cccnc1 -61.9%
CCc1nc(SCC(=O)N2c3ccccc3Sc3ccccc32)c2ccccc2n1 -8.97%
O=C(c1ccco1)N1CCN(C(=O)N2c3ccccc3Sc3ccccc32)CC1 7.72%
O=c1[nH]c2ccccc2nc1/C=C/c1ccc(O)cc1 33.7% [at 10 µM]
C[C@H]1CN([C@@H](C)CO)C(=O)c2cccc(NC(=O)Nc3ccc(F)cc3)c2O[C@@H]1CN(C)S(=O)(=O)c1cn(C)cn1 -10.4%
C[C@H](NS(=O)(=O)c1ccc2c(c1)OCCCO2)C(=O)N1CCN(Cc2ccccc2)CC1 -16.9%
